Results reported in PubChem BioAssay AID588442 (The Scripps Research Institute Molecular Screening Center, 2011).
Measured potencies and affinities stand elsewhere. Some structures have more than one record in an assay (separate samples or runs), and their calls can disagree. Calls of active or inactive are those of the source.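 How the source made its calls: active means EC50 of 10 µM or lower; inactive means EC50 above 10 µM or not measured.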

Assay: optical interference in Abeta FP readout, dose response, artefact control for IDE activator project, biochemical, fluorescence polarization (AID 588442)
Conditions: FP artifact counterscreen, fluorescein-Abeta, no enzyme activity

With `C#CCOCCOCCOCCNc1nc(N2CCN(C(=O)CCCCCCCCCCNC(=O)Cn3cc(CCCCCN)nn3)CC2)nc(N2CCN(C(=O)CCCCCCCCCCNC(=O)[C@H]([C@@H](C)CC)n3cc(CCCCCN)nn3)CC2)n1` as the compound, how does the EC50 read?
The EC50 was > 55.9 µM (inactive).

Which EC50 does the source give for `C#CCOCCOCCOCCNc1nc(N2CCN(C(=O)CCCCCCCCCCNC(=O)[C@H]([C@@H](C)CC)n3cc(CCCCN=C(N)N)nn3)CC2)nc(N2CCN(C(=O)CCCCCCCCCCNC(=O)[C@@H]([C@H](C)O)n3cc(C)nn3)CC2)n1` here?
Its EC50 is > 54.7 µM (inactive).

Which EC50 does the source give for `C#CCOCCOCCOCCNc1nc(N2CCN(C(=O)CCCCCCCCCCNC(=O)Cn3cc(CCCCCN)nn3)CC2)nc(N2CCN(C(=O)CCCCCCCCCCNC(=O)[C@H](CO)n3cc(CCCSC)nn3)CC2)n1` here?
The EC50 was > 54.7 µM (inactive).

Which EC50 does the source give for `C#CCOCCOCCOCCNc1nc(N2CCN(C(=O)CCCCCCCCCCNC(=O)Cn3cc(CCCCCN)nn3)CC2)nc(N2CCN(C(=O)CCCCCCCCCCNC(=O)Cn3cc(C[C@@H](C)O)nn3)CC2)n1` here?
Its EC50 is > 54.7 µM (inactive).

For `C#CCOCCOCCOCCNc1nc(N2CCN(C(=O)CCCCCCCCCCNC(=O)Cn3cc(C[C@@H](C)O)nn3)CC2)nc(N2CCN(C(=O)CCCCCCCCCCNC(=O)[C@H](CCCN=C(N)N)n3cc(C[C@@H](C)CC)nn3)CC2)n1`, which EC50 is on record?
Its EC50 is > 55.9 µM (inactive).

With `C[n+]1c2cc(N)ccc2cc2ccc(N)cc21` as the compound, how does the EC50 read?
The EC50 was 0.576 µM (active).

Which EC50 does the source give for `C#CCOCCOCCOCCNc1nc(N2CCN(C(=O)CCCCCCCCCCNC(=O)[C@@H](CCSC)n3cc(CCO)nn3)CC2)nc(N2CCN(C(=O)CCCCCCCCCCNC(=O)[C@H](CO)n3cc(CCCCCN)nn3)CC2)n1` here?
Its EC50 is > 56 µM (inactive).

Which EC50 does the source give for `C#CCOCCOCCOCCNc1nc(N2CCN(C(=O)CCCCCCCCCCNC(=O)[C@H]([C@@H](C)CC)n3cc(CCCCCN)nn3)CC2)nc(N2CCN(C(=O)CCCCCCCCCCNC(=O)[C@H]([C@@H](C)CC)n3cc(CCCCN=C(N)N)nn3)CC2)n1` here?
The EC50 was > 55.9 µM (inactive).

Which EC50 does the source give for `C#CCOCCOCCOCCNc1nc(N2CCN(C(=O)CCCCCCCCCCNC(=O)[C@H](CO)n3cc(CCCSC)nn3)CC2)nc(N2CCN(C(=O)CCCCCCCCCCNC(=O)[C@H](CCCCN)n3cc(CCO)nn3)CC2)n1` here?
The EC50 was > 55.9 µM (inactive).

For `C#CCOCCOCCOCCNc1nc(N2CCN(C(=O)CCCCCCCCCCNC(=O)[C@H](CCCCN)n3cc(CCO)nn3)CC2)nc(N2CCN(C(=O)CCCCCCCCCCNC(=O)[C@H](CCCN=C(N)N)n3cc(C[C@@H](C)CC)nn3)CC2)n1`, which EC50 is on record?
Its EC50 is > 55.9 µM (inactive).
